# Laboratory results from paper PMC5540273 (PLoS ONE, 2017).
# Tests used:
# PRKR = system: T1, PRKR
# T1 construct: gene EIF2AK2
# PIP5K2C = system: T2, PIP5K2C
# T2 construct: gene PIP4K2C
# PIK4CB = system: T3, PIK4CB
# T3 construct: gene PI4KB
# 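Also: kd values determined as follow-up on hits from a single-replicate KINOMEscan panel screen.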
smiles,measurement,setting,value
COc1ccc(Nc2nccc(N3CCC(NS(=O)(=O)c4ccc(NC(C)=O)cc4)C3)n2)cc1 (stereo not drawn) [GSK1379729],Kd,RIPK2,> 10000 nM
COc1cc2ncn(-c3cc(OCc4ccncc4)c(C(N)=O)s3)c2cc1OC [GSK336313],Kd,PLK1,110 nM
same,Kd,PLK2,41 nM
O=C1NC(=O)C(c2ccccc2)=C1Nc1cccc(O)c1 [SB-390534],Kd,PRKR,> 10000 nM
COc1cc(Nc2nccc(N3CCC(NC(=O)C4COc5ccccc5O4)C3)n2)cc(OC)c1OC (stereo not drawn) [GSK1379761],Kd,PIP5K2C,670 nM
CCC(=O)c1c(-c2ccccc2)c2cc(Cl)ccc2c(=O)n1Cc1cc(S(C)(=O)=O)n(CC(N)=O)n1,Kd,PRKCH,> 10000 nM
C[C@@H]1CC[C@H](C(=O)NC2CCCCC2)CN1c1cc(-c2ccc3c(N)n[nH]c3c2)nc(N)n1 [GSK2291363],Kd,PIP5K1A,440 nM
same,Kd,PRKX,460 nM
same,Kd,RIOK1,210 nM
same,Kd,RIOK3,150 nM
COc1ccc(-c2cc3c(C)nc(N)nc3n([C@H]3CC[C@H](OCCO)CC3)c2=O)cn1,Kd,PIK4CB,46 nM
COc1cc2ncn(-c3cc(OCc4ccc(S(C)(=O)=O)cc4)c(C(N)=O)s3)c2cc1OC [GW869979],Kd,PLK1,14 nM
same,Kd,PLK2,5.9 nM
same,Kd,PLK3,100 nM
COc1cc2ncn(-c3cc(OCc4ccncc4Br)c(C(N)=O)s3)c2cc1OC [GW854278],Kd,PIP5K1C,610 nM
same,Kd,PIP5K2C,330 nM
same,Kd,PLK1,1.1 nM
same,Kd,PLK2,1.4 nM
same,Kd,PLK3,9.4 nM
COc1cccc(C2=C(Nc3cccc(C(=O)O)c3)C(=O)NC2=O)c1 [SB-390770],Kd,PRKCI,> 10000 nM
COc1cc2ncn(-c3cc(OCCCc4ccccc4)c(C(N)=O)s3)c2cc1OC [GSK205189],Kd,PLK2,34 nM
same,Kd,PLK3,120 nM
CCS(=O)c1ccc(-c2coc3ccc(-c4nnc(C)o4)cc23)cc1 (stereo not drawn),Kd,PIP5K2C,85 nM
Cc1cc(Nc2nc(-c3cccc(C)n3)nc3ccccc23)ccn1 [GW872411],Kd,PRKD1,6.1 nM
same,Kd,PRKD2,9.4 nM
FC(F)(F)c1ccc(-c2ncn(CCCN3CCOCC3)c2-c2ccncc2)cc1 [SB-217780],Kd,PRKCD,> 10000 nM
COc1cc2nccc(Nc3cccc(Oc4ccccc4)c3)c2cc1OC.Cl [GW284543],Kd,RIPK2,440 nM
Cc1cccc(-c2nc(Nc3ccc4c(cnn4C)c3)c3ccccc3n2)n1 [GW876731],Kd,PIKFYVE,380 nM
same,Kd,PRKD1,7.2 nM
same,Kd,PRKD2,12 nM
same,Kd,PRKD3,13 nM
Cc1ccccc1COc1cc(-n2cnc3cc(Cl)ccc32)sc1C(N)=O [GW813349],Kd,PLK1,19 nM
same,Kd,PLK2,68 nM
same,Kd,PLK3,99 nM
Nc1ncnc2c1ncn2-c1cccc(F)c1 [SKF-97560],Kd,RIPK2,> 10000 nM
COc1ccc(-c2cc3c(C)nc(N)nc3n([C@H]3CC[C@H](O)CC3)c2=O)cn1,Kd,PIK3CG,0.32 nM
same,Kd,PIK4CB,25 nM
Cc1ccc(Oc2ccc(Nc3ncnc4cc[nH]c34)cc2C)cn1,Kd,RIOK1,> 10000 nM
Nc1nc(-c2ccccc2F)c(-c2ccnc3ccccc23)s1 [GW560459],Kd,RIPK2,> 10000 nM
